MmCpn inh: Inhibitors of TCP-1 ring complex (TRiC) of Methanococcus maripaludis (MmCpn): qHTS; purified Mm-Cpn ATPase, ADP Transcreener TR-FRET; Chaperonin Mm-Cpn (Methanococcus maripaludis); actives 0.031% (n = 330,000); Potency, µM (titrated, usually from 76.9 µM), without a hit: top-dose activity, negative = inhibition, most hits filed as inhibitors; active = well fitted curve in the direction sought with a large enough effect; inconclusive = small, poorly fitted or top-dose-only effect, or another doubt; inactive = no such curve, though single readings can be large; an effect the other way counts as inactive or inconclusive; also: potency is read from the fitted curve at half-maximal effect; % is scaled to controls: 0 for no effect and ±100 for the full control effect; nearly all actives have a fitted effect of over 80% in size
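ATPase turnover read by TR-FRET ADP competition (Eu cryptate antibody/ADP-d2, 665/590 nm): 10uM ATP final, 25nM Mm-CPN final, 30 min 37degC after 10-min compound preincubation, pH 7.4 Tris/KCl/MgCl2/DTT buffer.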
Rango complex inh: qHTS Assay for Inhibitors of Rango (Ran-regulated importin-beta cargo) - Importin beta complex formation; actives 0.031% (n = 340,000); Rango CFP/YFP FRET sensor + importin beta, 45 min; Potency, µM (top dose mostly 92.2 µM), for the others: at the top dose inhibition of complex formation; AID 540263, 2011;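 also: potency is read from the fitted curve at half-maximal effect; 0% = DMSO wells and 100% = buffer wells lacking importin beta; nearly all actives have a fitted effect of over 15% in size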
Target sequence (Q14974 whole entry, looked up): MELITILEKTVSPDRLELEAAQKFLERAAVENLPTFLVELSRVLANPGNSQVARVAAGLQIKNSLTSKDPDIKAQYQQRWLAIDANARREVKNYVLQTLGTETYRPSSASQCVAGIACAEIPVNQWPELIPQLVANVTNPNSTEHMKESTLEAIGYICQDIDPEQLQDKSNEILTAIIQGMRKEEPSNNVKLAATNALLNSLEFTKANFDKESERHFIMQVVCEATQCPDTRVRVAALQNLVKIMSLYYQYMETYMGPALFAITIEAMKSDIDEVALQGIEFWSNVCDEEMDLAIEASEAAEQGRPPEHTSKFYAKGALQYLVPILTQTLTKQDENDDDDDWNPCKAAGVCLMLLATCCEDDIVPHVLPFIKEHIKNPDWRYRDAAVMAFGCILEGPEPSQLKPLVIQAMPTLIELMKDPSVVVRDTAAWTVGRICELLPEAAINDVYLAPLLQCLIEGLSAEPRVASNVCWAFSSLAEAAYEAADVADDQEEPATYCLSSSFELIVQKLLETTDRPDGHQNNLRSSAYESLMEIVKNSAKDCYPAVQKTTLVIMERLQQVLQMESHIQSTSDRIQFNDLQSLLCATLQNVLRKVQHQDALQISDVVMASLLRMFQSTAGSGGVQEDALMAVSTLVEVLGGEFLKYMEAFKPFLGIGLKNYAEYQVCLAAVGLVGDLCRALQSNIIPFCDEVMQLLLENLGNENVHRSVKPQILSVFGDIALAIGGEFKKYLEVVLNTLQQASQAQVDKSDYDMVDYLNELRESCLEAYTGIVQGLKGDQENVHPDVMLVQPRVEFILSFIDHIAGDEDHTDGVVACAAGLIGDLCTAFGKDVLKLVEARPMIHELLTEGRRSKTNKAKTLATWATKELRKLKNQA
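FRET biosensor (snurportin 1 IBB flanked by EYFP and cerulean), 50 nM, with compound 5 min, then 0.125 microM importin beta in PBS, 1 mM DTT, 0.02% Tween-20, 0.1% BSA. CFP/YFP ratio read after 45 min at room temperature; pre-read flags interference.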
CCT chaperon mod: High-Throughput Screening for Modulators of Cytosolic Chaperonin Activity. purified chaperonin ATPase assay, HTRF ADP detection, 30 min. AID 651819, 2012. activity change, % (concentration not given with the values), hits read low. actives 0.3% (n = 360,000); in the data active = activity change below about -30%; also: % is scaled to controls: 0 for no effect and ±100 for the full control effect
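TRiC at 40 or 20 nM final (batch-dependent) in 30 mM Tris pH 7.4, 100 mM KCl, 5 mM MgCl2, 1 mM DTT, with compound at single 76 uM and 10 uM ATP, 30 min at 37 deg C. ADP detected by HTRF Transcreener, 665/615 ratio.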
Rango release inh: qHTS Assay for Inhibitors of RanGTP induced Rango (Ran-regulated importin-beta cargo) - Importin beta complex dissociation | Biochemical FRET Rango-importin beta, RanGTP-induced dissociation | actives 0.071% (n = 340,000) | Potency, µM (series often up to 46.1 µM), for the others: at the top dose activity change, negative = inhibition; also: potency is read from the fitted curve at half-maximal effect; % of control where 0% means no effect; nearly all actives have a fitted effect of over 45% in size
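FRET read at 45 min, room temperature: inhibitors block the CFP/YFP signal rise when RanGTP (0.6 uM Ran, 2 mM GTP, 0.2 uM RCC1) frees Rango (0.1 uM) from importin beta (0.25 uM). Pre-read after 5 min compound exposure flags interference.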
a7 integrin act: qHTS for Activators of Integrin-Mediated Alleviation for Muscular Dystrophy. Potency, µM (titrated, usually from 38.3 µM), for inactives: at the highest dose activation, actives largely listed as activators. AID 624291, 2012. alpha7betagal myoblasts, beta-gal FDG fluorescence, 48 h. actives 0.064% (n = 350,000); active = well fitted curve in the direction sought with a large enough effect; inconclusive = small, poorly fitted or top-dose-only effect, or another doubt; inactive = no such curve, though single readings can be large; an effect the other way counts as inactive or inconclusive;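 also: potency is read from the fitted curve at half-maximal effect; 100% = response of the positive control SU9516; nearly all actives have a fitted effect of over 60% in size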
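alpha7betagal+/- myoblasts (passage 13, 250/well) treated 48 h at 37C with compounds at 1:260 dilution of DMSO stock. Lysed, then beta-galactosidase activity read as FDG fluorescence (ex 480/em 540) after 30 min, with pre-read for autofluorescence.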
The depositor's hits bear a star; ? = inconclusive; . = no result given; [ ] = dose if it differs, or a comment. Compounds with a hit are over-represented: about 0.51% of the library has one in this group of screens. Unless noted, calls follow the shape of the full dose curve.

SMILES	MmCpn inh	Rango complex inh	CCT chaperon mod	Rango release inh	a7 integrin act
COc1cccc(NC(=O)c2ccc3c(c2)CCCC3)c1	0%	1%	1	0%	5.6µM*
O=C(/C=C/Nc1ccc(S(=O)(=O)Nc2cnc3ccccc3n2)cc1)c1ccccc1	4%	?	-2	8.2µM*	-1%
Cn1c(=O)c2c([nH]c(=S)n2Cc2ccc(Cl)cc2)n(C)c1=O	-9%	-1%	-84*	-4%	22%
OCC[C@H]1C[C@H](O)[C@@H](O)[C@]2(CCCO2)O1	.	-2%	-65*	-6%	8%
O=C(CCS(=O)(=O)c1ccc2c(c1)NC(=O)CO2)NCc1ccccc1	0%	5%	-64*	8%	8%
Cc1nc2cc(NC(=O)c3ccc(N4C(=O)CCC4=O)cc3)ccc2s1	1%	4%	-76*	1%	7%
Cc1ccc(NC(=O)c2cnn(-c3ccccc3)c2NC(=O)c2ccco2)cc1C	0%	1%	-39*	-9%	3%
CC1Oc2ccccc2C=C1/C=N/NC(=O)c1ccccc1 (stereo not drawn)	-2%	0%	-45*	-3%	4%
COc1ccc(CSc2nnc(Cc3sc(-c4ccccc4)nc3-c3ccccc3)o2)cc1	35µM*	-1%	2	12%	13%
COc1cccc(Cn2ncc3c4sc(B(O)O)cc4n(C)c3c2=O)c1	-2%	.	.	.	.
COc1ccc(NC(=O)c2cccc(N3C(=O)c4ccc(C(=O)Nc5ccc(OC)c(O)c5)cc4C3=O)c2)cc1O	2%	-5%	0	9%	4.5µM*
COC(=O)c1sc(-c2cccs2)cc1NC(=O)/C=C/C(=O)O	?	6%	-42*	16%	-42%
COc1ccccc1-n1c(SCC(=O)Nc2cccc(S(N)(=O)=O)c2)nc2ccccc2c1=O	3%	-2%	0	-7%	-17%
O=C(Cn1cc(C(F)(F)F)ccc1=O)N/N=C/c1ccc(O)cc1	4%	-4%	-39*	25%	25%
Cc1occc1-c1nnc(SCC(N)=O)n1Cc1ccccc1	-2%	0%	-3	-4%	12%[7.66 µM]
N#C/C(=C\c1cn(CCOc2ccccc2F)c2ccccc12)C(=O)NCc1cccs1	0%	?	0	5.8µM*	30%
Cc1cccc(C)c1NC(=O)C(c1ccccc1OC(F)(F)F)N1CCN(C/C=C/c2ccccc2)CC1 (stereo not drawn)	.	.	-1	.	.
O=C(NCc1ccc(F)cc1)c1cccs1	0%	-2%	-3	-20%	2%
Cc1ccc(-c2nnc(SCC(=O)Nc3sc(C)c(C)c3C#N)n2C)cc1	-1%	3%	-1	-18%	23%
CN(C)S(=O)(=O)n1cc(/C=C(\NC(=O)c2ccccc2)C(=O)N2CCCC2)c2ccccc21	0%	4%	-2	19%	?
COc1ccc(-n2c(C)c(C(C)=O)c3cc(OC(C)=O)ccc32)cc1	0%	-2%	2	-5%	10µM*
N#C/C(=C(/O)CCl)c1nc2ccccc2[nH]1	-2%	?	-5	13µM*	-36%
Cc1ccc2c(c1)N(C)/C(=C/c1cccc[n+]1C)S2	-2%	?	0	?	-61%
Cc1cc(C)c2nc(N3CCOCC3)c(C#N)cc2c1	-1%	?	2	?	38%
COc1ccc(OC)c(-n2c(SCC(=O)Nc3cccc(S(N)(=O)=O)c3)nc3ccccc3c2=O)c1	-7%	5%	-40*	-5%	6%
Cc1ccc(S(=O)(=O)N(C)C[C@@H]2OCc3cn(nn3)CCCC(=O)N([C@H](C)CO)C[C@H]2C)cc1	.	.	-3	.	.
O=C(O)c1sccc1S(=O)(=O)N1CCN(c2ccc(C(F)(F)F)cn2)CC1	-2%	2%	1	-7%	27%
CC(=O)c1ccc(NC(=O)c2cccc(N3C(=O)c4ccccc4C3=O)c2)cc1	-5%	0%	-2	0%	13%
OCC[C@@H]1C[C@@H](O)[C@H](O)[C@@]2(CCCO2)O1	.	-1%	0	16%	26%

Assay outcomes: PubChem, National Center for Advancing Translational Sciences (NCATS)
